Laboratory results from PubChem BioAssay.
Activity calls are given as the source filed them.

Columns and labels:
Albumin (Bos taurus) = Albumin (Bos taurus) (UniProt P02769); test: bovine serum albumin binders on microarray, profiling panel, artefact control for SMM control protein annotation, biochemical, small-molecule microarray, Alexa647 label, 635/667 nm fluorescence (AID 1118); details: BSA-A647 binding, fluorescence 635 nm, higher = more signal;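 further: score merges 667 nm emission intensity and signal-to-noise per printed compound spot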
[1] = small-molecule microarray binders of probe aXIP, primary screen, biochemical, NeuroSMM set, 635/667 nm fluorescence (AID 1119); details: higher = more signal, called active from +8 up or from −8 down;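 further: probe is the protein aXip251-270 applied at 1 µg/mL to compound-printed slides; binding of probe to printed compounds measured as 667 nm fluorescence plus signal to noise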
[2] = small-molecule binders of probe aNOTCH3, primary screen, biochemical, small-molecule microarray, 635/667 nm fluorescence (AID 1120); details: higher = more signal;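 further: probe is a biotin-tagged antibody raised against NOTCH3 rather than NOTCH3 protein; score merges spot fluorescence near 667 nm with spot signal to noise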
[3] = small-molecule binders of probe aNOTCH2, primary screen, biochemical, small-molecule microarray, 635/667 nm fluorescence (AID 1121); details: higher = more signal;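 further: score merges feature fluorescence read at 667 nm with its signal to noise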
[4] = target: Carbonic anhydrase 2 (Homo sapiens) (UniProt P00918); test: CAII small-molecule binders, profiling panel, biochemical, small-molecule microarray, Alexa647-labelled CAII (AID 1122); details: CAII-A647 binding fluorescence, higher = more signal
[5] = COS7 lysate on small-molecule microarray, probe aHis, 635 nm (AID 1123); details: COS7 cell lysate, fluorescence, higher = more signal;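 further: z-score combines 667nm fluorescence intensity with signal-to-noise per printed compound spot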
[6] = compound binding in COS7 lysate, probe aLAP1, primary screen, cell lysate, small-molecule microarray (AID 1124); details: probe aLAP1, fluorescence, higher = more signal;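 further: lysate comes from COS7 cells expressing LAP1 and is applied at 0.3 µg/mL; score merges spot fluorescence near 667 nm with signal-to-noise over triplicate slides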
Sam68 (KHDRBS1) = test: Sam68 small-molecule binders, primary screen, biochemical, small-molecule microarray, 635 nm fluorescence (AID 1125); details: small-molecule microarray binding, higher = more signal;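 further: score merges 667 nm channel intensity with signal to noise over triplicate slides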
[7] = system: Chordin-like protein 2 (CHRDL2); test: CHRDL2 small-molecule binders, primary screen, biochemical, small-molecule microarray, 635 nm fluorescence (AID 1126); details: small-molecule microarray binding, fluorescence 635 nm; higher = more signal;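 further: printed compound slides probed with Chrdl2 protein at 4 µg/mL for 1 h at 4 C; score merges 667 nm emission intensity with signal to noise over three replicate slides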
[8] = target: Concanavalin-A (Canavalia ensiformis) (UniProt P02866); test: ConA small-molecule binders, primary screen, artefact control for SMM control protein annotation, biochemical, small-molecule microarray, Alexa647 label, 635 nm (AID 1127); details: ConA-A647 binding fluorescence, higher = more signal;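 further: z combines 667 nm emission intensity with signal-to-noise across three replicate slides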
Sequence of Concanavalin-A (Canavalia ensiformis) (P02866 whole entry, looked up): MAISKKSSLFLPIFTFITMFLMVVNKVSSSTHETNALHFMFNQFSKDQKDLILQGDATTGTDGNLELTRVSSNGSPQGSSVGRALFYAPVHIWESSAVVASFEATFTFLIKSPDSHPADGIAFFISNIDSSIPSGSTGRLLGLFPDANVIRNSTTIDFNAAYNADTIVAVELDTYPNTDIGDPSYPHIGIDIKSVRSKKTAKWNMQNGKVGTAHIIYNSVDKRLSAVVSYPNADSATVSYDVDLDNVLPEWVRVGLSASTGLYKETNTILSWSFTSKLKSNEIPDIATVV

Sequence of Albumin (Bos taurus) (P02769 whole entry, looked up): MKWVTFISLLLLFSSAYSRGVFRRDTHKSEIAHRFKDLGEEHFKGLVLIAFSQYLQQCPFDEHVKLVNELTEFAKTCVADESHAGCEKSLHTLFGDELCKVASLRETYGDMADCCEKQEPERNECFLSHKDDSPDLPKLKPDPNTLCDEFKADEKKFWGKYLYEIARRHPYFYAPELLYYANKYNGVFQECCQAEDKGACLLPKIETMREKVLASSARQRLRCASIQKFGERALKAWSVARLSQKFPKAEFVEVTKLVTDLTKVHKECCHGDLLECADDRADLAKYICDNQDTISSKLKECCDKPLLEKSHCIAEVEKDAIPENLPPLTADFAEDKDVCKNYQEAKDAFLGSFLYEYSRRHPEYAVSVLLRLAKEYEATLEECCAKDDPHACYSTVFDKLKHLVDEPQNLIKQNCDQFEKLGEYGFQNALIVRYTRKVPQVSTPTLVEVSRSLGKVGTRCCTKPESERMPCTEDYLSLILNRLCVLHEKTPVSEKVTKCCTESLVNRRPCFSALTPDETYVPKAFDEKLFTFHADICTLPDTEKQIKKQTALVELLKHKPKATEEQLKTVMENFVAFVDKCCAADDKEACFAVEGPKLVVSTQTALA

Question: With `COC(=O)[C@@]1(Cc2ccccc2)N=C(c2ccc(OCCCO)cc2)O[C@H]1c1ccccc1N=[N+]=[N-]` as the molecule, how does the composite z-score (Albumin (Bos taurus)) read?
Answer: The composite z-score was -0.541.

Question: What about the composite Z-score [1] of the same molecule?
Answer: Its composite Z-score is 2.98 (inactive).

Question: And the composite z-score [2]?
Answer: The composite z-score was 0.104.

Question: What about the composite z-score [3] of the same molecule?
Answer: Its composite z-score is 0.114.

Question: And the composite z-score [4]?
Answer: Its composite z-score is 0.111.

Question: And the composite z-score [5]?
Answer: Its composite z-score is 1.37.

Question: What about the composite z-score [6] of the same molecule?
Answer: The composite z-score was 0.863.

Question: What about the composite z-score (Sam68 (KHDRBS1)) of the same molecule?
Answer: Its composite z-score is 1.06.

Question: And the composite z-score [7]?
Answer: The composite z-score was 0.968.

Question: And the composite z-score [8]?
Answer: The composite z-score was 0.649.

Question: Which composite z-score (Albumin (Bos taurus)) does the source give for `CN(C)CCCCNC(=O)[C@H]1C[C@H]2C(=O)N[C@@H](Cc3ccccc3)C(=O)N2[C@H]1c1ccc(O)cc1` here?
Answer: The composite z-score was 0.356.

Question: What about the composite Z-score [1] of the same molecule?
Answer: The composite Z-score was 0.124 (inactive).

Question: And the composite z-score [2]?
Answer: The composite z-score was 0.143.

Question: What about the composite z-score [3] of the same molecule?
Answer: The composite z-score was -0.0684.

Question: What about the composite z-score [4] of the same molecule?
Answer: The composite z-score was 0.158.

Question: What about the composite z-score [5] of the same molecule?
Answer: The composite z-score was 0.538.

Question: And the composite z-score [6]?
Answer: The composite z-score was 0.263.

Question: What about the composite z-score (Sam68 (KHDRBS1)) of the same molecule?
Answer: The composite z-score was 1.3.

Question: What about the composite z-score [7] of the same molecule?
Answer: The composite z-score was 0.956.

Question: And the composite z-score [8]?
Answer: The composite z-score was 0.863.

Question: Which results are given for `CCOC(=O)C[C@H]1[C@H](OC(=O)Cc2ccc3c(c2)OCO3)[C@@H](NC(=O)C2CCCCC2)c2cc(OCCCO)ccc2N1C(=O)Cc1ccc(OC)cc1`?
Answer: composite z-score (Albumin (Bos taurus)): 0.343; composite Z-score [1]: -0.145 (inactive); composite z-score [2]: 0.369; composite z-score [3]: -0.0993; composite z-score [4]: 0.231; composite z-score [5]: 0.557; composite z-score [6]: 0.366; composite z-score (Sam68 (KHDRBS1)): 1.15; composite z-score [7]: 0.107; composite z-score [8]: 0.343

Question: Which composite z-score (Albumin (Bos taurus)) does the source give for `CCOC(=O)C1=CC[C@@H](c2ccccc2)N(S(=O)(=O)c2ccc(C)cc2)[C@H]1C(=O)OCC` here?
Answer: The composite z-score was 0.744.

Question: And the composite Z-score [1]?
Answer: The composite Z-score was 0.615 (inactive).

Question: What about the composite z-score [2] of the same molecule?
Answer: Its composite z-score is 0.421.

Question: What about the composite z-score [3] of the same molecule?
Answer: The composite z-score was 0.144.

Question: What about the composite z-score [4] of the same molecule?
Answer: The composite z-score was 0.413.

Question: And the composite z-score [5]?
Answer: Its composite z-score is 1.22.

Question: What about the composite z-score [6] of the same molecule?
Answer: Its composite z-score is 0.748.

Question: What about the composite z-score (Sam68 (KHDRBS1)) of the same molecule?
Answer: The composite z-score was 1.12.

Question: What about the composite z-score [7] of the same molecule?
Answer: Its composite z-score is -0.361.

Question: What about the composite z-score [8] of the same molecule?
Answer: The composite z-score was -0.515.

Question: Which results are given for `COCCOC(=O)N1C(=O)[C@@]2(c3cc(C#CCNC(N)=O)ccc31)[C@H](c1ccccc1OCCO)N1[C@H](c3ccccc3)[C@H](c3ccccc3)OC(=O)[C@H]1[C@@H]2C(N)=O`?
Answer: composite z-score (Albumin (Bos taurus)): -0.117; composite Z-score [1]: -0.479 (inactive); composite z-score [2]: -0.0345; composite z-score [3]: -0.148; composite z-score [4]: 0.475; composite z-score [5]: -0.726; composite z-score [6]: 0.177; composite z-score (Sam68 (KHDRBS1)): 1.22; composite z-score [7]: 0.616; composite z-score [8]: 1.18

Question: For `O=C1OCCC=C[C@H]2OC34C=CCN(Cc5ccccc5)C(=O)[C@H]3N(CCCO)C(=O)[C@@H]4C12` (stereo not given in full), which composite z-score (Albumin (Bos taurus)) is on record?
Answer: The composite z-score was 0.117.

Question: What about the composite Z-score [1] of the same molecule?
Answer: The composite Z-score was -0.241 (inactive).

Question: What about the composite z-score [2] of the same molecule?
Answer: Its composite z-score is -0.275.

Question: What about the composite z-score [3] of the same molecule?
Answer: The composite z-score was -0.164.

Question: What about the composite z-score [4] of the same molecule?
Answer: Its composite z-score is 0.897.

Question: What about the composite z-score [5] of the same molecule?
Answer: Its composite z-score is 0.0967.

Question: What about the composite z-score [6] of the same molecule?
Answer: The composite z-score was -0.322.

Question: And the composite z-score (Sam68 (KHDRBS1))?
Answer: The composite z-score was -1.22.

Question: What about the composite z-score [7] of the same molecule?
Answer: The composite z-score was -0.229.

Question: What about the composite z-score [8] of the same molecule?
Answer: The composite z-score was -0.731.

Question: With `C=CCC(OC(C)=O)[C@@H]1[C@@H](N(Cc2ccc(-c3cccc(C(F)(F)F)c3)o2)C(=O)c2ccc(C)cc2)c2cc(OCCCO)ccc2N1C(=O)c1ccc(-c2ccccc2)cc1` (stereo not given in full) as the molecule, how does the composite z-score (Albumin (Bos taurus)) read?
Answer: Its composite z-score is -0.405.

Question: What about the composite Z-score [1] of the same molecule?
Answer: Its composite Z-score is 0.244 (inactive).

Question: What about the composite z-score [2] of the same molecule?
Answer: Its composite z-score is 0.0026.

Question: What about the composite z-score [3] of the same molecule?
Answer: The composite z-score was -0.115.

Question: What about the composite z-score [4] of the same molecule?
Answer: Its composite z-score is 0.376.

Question: And the composite z-score [5]?
Answer: Its composite z-score is -0.0056.

Question: What about the composite z-score [6] of the same molecule?
Answer: Its composite z-score is -0.0012.

Question: And the composite z-score (Sam68 (KHDRBS1))?
Answer: The composite z-score was -0.597.

Question: What about the composite z-score [7] of the same molecule?
Answer: Its composite z-score is 0.031.

Question: And the composite z-score [8]?
Answer: The composite z-score was 0.854.

Question: Which results are given for `O=C/C=C/c1ccc2c(c1)OCO2`?
Answer: composite z-score (Albumin (Bos taurus)): -0.776; composite Z-score [1]: 0.16 (inactive); composite z-score [2]: -0.0883; composite z-score [3]: -0.109; composite z-score [4]: -0.0937; composite z-score [5]: -0.408; composite z-score [6]: 1.57; composite z-score (Sam68 (KHDRBS1)): 0.256; composite z-score [7]: 1.11; composite z-score [8]: 0.176

Question: For `CC(=O)Nc1cc(Br)ccc1C(=O)O`, which composite z-score (Albumin (Bos taurus)) is on record?
Answer: Its composite z-score is 0.782.

Question: And the composite Z-score [1]?
Answer: The composite Z-score was -0.705 (inactive).

Question: And the composite z-score [2]?
Answer: The composite z-score was -0.0142.

Question: And the composite z-score [3]?
Answer: Its composite z-score is -0.0502.

Question: What about the composite z-score [4] of the same molecule?
Answer: Its composite z-score is 0.363.

Question: And the composite z-score [5]?
Answer: The composite z-score was 0.385.

Question: And the composite z-score [6]?
Answer: The composite z-score was -0.0197.

Question: And the composite z-score (Sam68 (KHDRBS1))?
Answer: Its composite z-score is 0.402.

Question: What about the composite z-score [7] of the same molecule?
Answer: Its composite z-score is -0.421.

Question: And the composite z-score [8]?
Answer: The composite z-score was 0.984.

Question: Which composite z-score (Albumin (Bos taurus)) does the source give for `CCOC(=O)C1=CCC(C(C)(C)C)N(S(=O)(=O)c2ccc(C)cc2)C1` (stereo not given) here?
Answer: Its composite z-score is 0.815.

Question: What about the composite Z-score [1] of the same molecule?
Answer: The composite Z-score was -0.427 (inactive).

Question: And the composite z-score [2]?
Answer: Its composite z-score is 0.34.

Question: What about the composite z-score [3] of the same molecule?
Answer: Its composite z-score is -0.0196.

Question: And the composite z-score [4]?
Answer: The composite z-score was 0.623.

Question: And the composite z-score [5]?
Answer: Its composite z-score is 2.45.

Question: What about the composite z-score [6] of the same molecule?
Answer: The composite z-score was 0.368.

Question: And the composite z-score (Sam68 (KHDRBS1))?
Answer: The composite z-score was 1.32.

Question: What about the composite z-score [7] of the same molecule?
Answer: The composite z-score was 0.825.

Question: What about the composite z-score [8] of the same molecule?
Answer: Its composite z-score is 1.1.
